# Bioassay records deposited in PubChem BioAssay by several laboratories.
# GLD-1 RNA inh: GLD-1-TGE RNA interaction inhibition (C. elegans). inhibition, % at 5.96 µM. purified GLD-1 + fluorescein TGE RNA, fluorescence polarization. 320,000 compounds, 0.44% hits;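 active = percent inhibition above a per-plate cutoff, the plate mean of test compounds plus 3 SD, cut at about 30% in these data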;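 note: 0% = DMSO wells with GLD-1 and probe and 100% = wells lacking GLD-1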
# Mcl1 Bid PPI: disrupts binding of human Mcl-1 to Bid peptide; TR-FRET Mcl-1/Bid-Dy647 peptide binding, 1536-well; inhibition, % at 21.7 µM; 220,000 compounds, 0.97% hits; Q07820;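 active = compounds that cut the binding signal by more than half at the single screening dose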;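 note: His-tagged Mcl-1 with europium anti-His antibody binding Bid BH3 peptide; 0% = Mcl-1 plus peptide wells and 100% = peptide-only wells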
# Target sequence (Q07820 whole entry, looked up): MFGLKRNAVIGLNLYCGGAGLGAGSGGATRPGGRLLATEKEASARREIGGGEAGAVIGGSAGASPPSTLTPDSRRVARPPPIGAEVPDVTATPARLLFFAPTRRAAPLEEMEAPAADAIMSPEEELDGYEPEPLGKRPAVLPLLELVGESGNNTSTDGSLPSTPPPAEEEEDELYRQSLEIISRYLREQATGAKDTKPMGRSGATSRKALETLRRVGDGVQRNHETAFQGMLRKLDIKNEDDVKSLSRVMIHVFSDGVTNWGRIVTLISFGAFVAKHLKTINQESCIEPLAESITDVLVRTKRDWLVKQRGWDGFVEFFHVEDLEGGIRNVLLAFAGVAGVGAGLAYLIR
# Mcl1 Noxa PPI: disrupts binding of human Mcl-1 to Noxa peptide. Q07820. TR-FRET Mcl-1/Noxa peptide binding, 2 h. inhibition, % at 21.7 µM. 220,000 compounds, 1.5% hits;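 active = compounds that cut the protein-peptide binding signal by more than 50% relative to plate controls in a single-dose test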;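 note: His-tagged Mcl-1 with rhodamine Noxa BH3 peptide and terbium anti-His antibody; 0% = Mcl-1 plus Noxa peptide wells and 100% = peptide-only wells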
# Bim-Mcl-1: human Bim-Mcl-1 interaction inhibition; Q07820; 190,000 compounds, 0.1% hits; Bead-based flow cytometry, Bim peptide-Mcl-1 binding; inhibition, % at 10 µM; in the data active = inhibition above about 40%;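 note: 0% = no compound tracer wells and 100% = peptide blocker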
# Bcl-xL primary: Bcl-xL (human) inhibition; GST-Bcl-xL / FITC-Bim BH3 peptide fluorescence polarization; inhibition, % at 10.9 µM; 320,000 compounds, 0.7% hits;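 active = inhibition above the mean of all tested compounds plus 3 SD, cutoff set per campaign, cut at about 30% in these data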;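 note: 0% = DMSO wells and 100% = unlabeled Bim-BH3 peptide competitor; inhibitors lower millipolarization by displacing the labeled peptide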
# Target sequence (Q07817 whole entry, looked up): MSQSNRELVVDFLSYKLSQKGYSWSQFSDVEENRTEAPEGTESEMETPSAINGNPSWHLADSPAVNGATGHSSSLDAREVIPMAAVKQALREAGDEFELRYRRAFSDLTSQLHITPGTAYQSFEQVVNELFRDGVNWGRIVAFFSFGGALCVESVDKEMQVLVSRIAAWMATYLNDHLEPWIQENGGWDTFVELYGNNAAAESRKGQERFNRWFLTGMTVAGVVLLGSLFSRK
# MCL1-BIM inh: MCL1-BIM-BH3 interaction inhibition (human); GST-MCL1 / FITC-Bim-BH3 fluorescence polarization; 320,000 compounds, 0.68% hits; Q07820; inhibition, % at 10.9 µM; AID 2057;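 active = inhibition above the mean inhibition of all tested compounds plus 3 SD, set per campaign, cut at about 40% in these data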;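 note: 0% = DMSO wells and 100% = unlabeled Bim-BH3 peptide control; higher means more loss of mP so more displacement of Bim peptide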
# Bcl-xL conf: counter-screen for MCL1 inhibitors: confirmation of human Bcl-xL inhibitors; shares compounds with MCL1-BIM inh; AID 2166; 1,700 compounds, 54% hits; inhibition, % at 10.9 µM; GST-Bcl-xL / FITC-Bim BH3 peptide FP binding;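 active = inhibition above a cutoff equal to the mean inhibition of all tested compounds plus 3 SD, cut at about 30% in these data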;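 note: 0% = DMSO wells and 100% = unlabeled Bim BH3 control peptide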
# MCL1 BIM confirm: MCL1-BIM-BH3 interaction inhibition, confirmation | shares compounds with MCL1-BIM inh | GST-MCL1 / FITC-Bim-BH3 fluorescence polarization | inhibition, % at 10.9 µM | 1,700 compounds, 61% hits | AID 2168;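 active = inhibition above the average of all tested compounds plus 3 SD, cut at about 40% in these data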;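 note: 0% = DMSO wells and 100% = unlabeled Bim-BH3 control peptide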
# Starred values were filed as active, the others as inactive; . = no result shown; + = active, no number. Sampled rows, rich in hits. Any-hit rate of the full collection: about 2.3%.
SMILES,GLD-1 RNA inh,Mcl1 Bid PPI,Mcl1 Noxa PPI,Bim-Mcl-1,Bcl-xL primary,MCL1-BIM inh,Bcl-xL conf,MCL1 BIM confirm
NC(=O)c1cc2ccc(O)cc2oc1=NCc1ccccc1,95*,-11,2,-3,129*,151*,170*,199*
CCn1c(O)c(/C=N/N=C/c2ccccc2)c2ccc(C3=NNC(=O)CC3)cc21,-30,-59,-2,-1,49*,90*,96*,109*
Cc1ccc(CNc2ccc3c(c2)OCO3)cc1,-7,-42,25,6,139*,159*,106*,135*
CCOc1ccc2nc3cc(NCc4ccc(OC)cc4)ccc3c(N)c2c1,-41,.,.,.,184*,+,139*,166*
CN1CCc2c(sc3c2C(=O)NC(/C=C\c2ccccc2)N3)C1 (stereo not given),4,-34,12,.,16,11,.,.
O=C(/C=C/c1ccco1)N(c1ccccn1)c1ccccn1,10,-66,62*,3,24,56*,22,53*
CC1(C)Oc2ccc(C(=O)NC3CCCC3)cc2N(CC(=O)NC2CCCCC2)C1=O,6,0,3,-1,4,54*,25,34
O=C(CCN1CCCCC1)c1ccccc1,6,-34,26,-4,7,5,.,.
O=[N+]([O-])c1cc(Cl)c2cccnc2c1O,0,-72,-19,0,6,11,.,.
Fc1ccc(-c2cnc3n2CCCCC3)cc1,-5,-24,10,-2,0,-2,.,.
O=C(CN1C(=O)/C(=C/c2ccco2)SC1=S)Nc1ccc(C(=O)O)c(O)c1,4,.,.,.,28,73*,30,48*
COc1ccc(CCNC(=O)CSc2ccc(-c3cccs3)nn2)cc1OC,-4,-12,14,-2,1,6,.,.
COc1ccccc1N(CC(=O)NC(C)(C)C)S(=O)(=O)c1cccs1,-2,-18,6,-1,3,3,.,.
COCCCNC(=S)N1CCN(S(=O)(=O)c2ccc(OC)cc2)CC1,3,-43,-1,-5,6,8,.,.
CCN(CC)CCN(Cc1cc2ccc(C)c(C)c2[nH]c1=O)C(=S)NCc1ccco1,-4,-62,-4,-1,-5,-2,.,.
Cc1c(Br)c(O)c(Br)c2sc(=O)oc12,3,-11,51*,.,36*,79*,20,49*
CCN1CCN(Cc2c(O)ccc3c(=O)c(-c4ccccc4OC)coc23)CC1,5,-16,-5,-3,1,2,.,.
CN(C)c1ccc(/C=N/N(CCO)C2=NS(=O)(=O)c3ccccc32)cc1,36*,.,.,.,+,140*,+,+
O=C(c1cc2c(s1)CCCC2)N1CCN(Cc2ccc3c(c2)OCO3)CC1,-4,24,10,1,6,6,.,.
COc1ccc(OC)c2[nH]c(=O)c(CCNS(=O)(=O)c3ccc(C)cc3)cc12,-2,1,3,-1,6,6,.,.
COc1cc(/C=C2\SC(=O)NC2=O)ccc1Oc1ccc([N+](=O)[O-])cn1,2,-10,-4,.,7,4,.,.
Cc1ccc(Nc2ncnc3c2nnn3Cc2ccccc2)cc1,-1,13,0,.,-1,1,.,.
Cc1c(C(=O)c2ccc(F)cc2F)c2ccccn2c1CCC#N,90*,.,.,.,100*,117*,5,6
Cc1ccc(-n2ccnc(SCC(=O)NC3CCCCC3)c2=O)cc1F,3,.,.,.,7,16,.,.
CC(=O)N1c2ccc(S(=O)(=O)NCC3CCC(C(=O)N4CCC(C)CC4)CC3)cc2CC1C (stereo not given),3,.,.,.,4,1,.,.
SMILES,GLD-1 RNA inh,Mcl1 Bid PPI,Mcl1 Noxa PPI,Bim-Mcl-1,Bcl-xL primary,MCL1-BIM inh,Bcl-xL conf,MCL1 BIM confirm
Cc1cccnc1NC(=O)C1CCCN1S(=O)(=O)c1ccc(Cl)cc1 (stereo not given),10,.,.,.,3,8,.,.
CC(=O)c1c(C)oc2c1cc(NS(=O)(=O)c1ccc(C(=O)O)cc1)c1ccccc12,16,.,.,.,8,1,.,.
Cc1cccn2c(=O)c3cc(C(=O)NCc4ccco4)c(=N)n(C(C)C)c3nc12,49*,3,20,0,84*,90*,39*,63*
O=[N+]([O-])c1c(NCCCO)cc(SCc2ccco2)c2nonc12,5,-82,11,-6,31*,59*,14,12
C/C(=N\Nc1ccc(C(=O)c2c(C)cc3ccccn23)cc1[N+](=O)[O-])c1ccc(O)cc1,-1,-23,-18,.,0,9,.,.
C=CCN=c1scc(-c2ccco2)n1/N=C/c1ccc(O)c(O)c1O,1,-94,84*,.,14,50*,29,78*
COc1cc([N+](=O)[O-])cc(/C=C2/SC(=S)N(Cc3ccccc3)C2=O)c1O,0,.,.,.,49*,73*,70*,80*
CCOc1ccccc1N1CN(C2CCCCC2)CNC1=S,-3,-20,26,.,-2,52*,2,3
N=c1n(CC(=O)c2cccs2)c2ccccc2n1Cc1ccccc1,7,-2,0,.,2,0,.,.
CC(C)C(C(=O)O)N1C(=O)/C(=C/C=C/c2ccco2)SC1=S (stereo not given),6,98*,102*,0,71*,95*,32*,37
O=S(=O)([O-])C(c1ccccc1)[n+]1ccccc1 (stereo not given),-2,.,.,.,8,47*,-1,2
O=C(CCCN1C(=O)/C(=C/c2ccco2)SC1=S)Nc1cccc(C(=O)O)c1,3,-34,15,.,28,60*,29,39
O=C(O)CN1C(=O)CC(c2ccccc2)CC1=O,2,.,.,.,3,-4,.,.
COc1cccc(N(CC(=O)NC2CCCCC2)C(=O)CCC(=O)Nc2nc(C)cs2)c1,-4,.,.,.,5,4,.,.
COc1ccc2ccc3c(c2c1)N=CC1(O3)N(C)c2ccccc2C1(C)C (stereo not given),7,-28,44,-4,36*,54*,62*,83*
CCOC(=O)C1Nc2ccc(C)cc2C2C=CCC12 (stereo not given),8,.,.,.,23,51*,4,3
CC1(OC(=O)c2cnc3ccccc3n2)C(=O)C=C2C=C(C3CC3)OC=C2C1=O (stereo not given),114*,.,.,.,118*,130*,81*,117*
O=C(CSc1nnc(-c2ccco2)c(-c2ccco2)n1)Nc1ccccc1,6,23,90*,-1,25,60*,34*,83*
O=C(NCc1ccco1)c1c2c(nc3ccccc13)CCC2,10,-41,102*,-3,22,58*,30,68*
